Laboratory results taken from PubChem BioAssay.
The source made the active and inactive calls.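 How the source made its calls: active means RAM network inhibition above 8.4% in each of two replicates, 3 SD over the compound average; inconclusive means above 8.4% inhibition in only one replicate; inactive means 8.4% inhibition or less in each replicate.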

Test: RAM signaling pathway blockade in yeast – S. cerevisiae, Pdr1DBD-CYC8 efflux-inhibited sensitized strain, primary screen (AID 1298);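 further: 0% = DMSO untreated cells without growth and 100% = 10 µM 1-NA-PP1 full growth; higher means more yeast growth rescued from 5-FOA killing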
Conditions: S. cerevisiae cbk1-as DSE1-URA3 strain, 5-FOA growth OD615, 2 d; at 50 µM; stronger effect = higher value

**Q.** With `COc1ccc(C2C(C(=O)NCC3CCCO3)c3cc(OC)c(OC)cc3C(=O)N2C)cc1OC` (configuration not stated) as the molecule, how does the RAM network inhibition read?
**A.** 0.94% (inactive)

**Q.** For `CC(=O)CCS(=O)(=O)c1ccc(C)c(C)c1`, which RAM network inhibition is on record?
**A.** 1.15% (inactive)

**Q.** For `CC1(C)NC(=O)N(CC(O)COc2ccc(N3C(=O)c4ccccc4C3=O)cc2)C1=O` (configuration not stated), which RAM network inhibition is on record?
**A.** 0.17% (inactive)

**Q.** Which RAM network inhibition does the source give for `CCOc1ccc(N=Cc2c(O)cc(C)oc2=O)cc1` here?
**A.** 1.99% (inactive)

**Q.** With `O=C(Nc1ccccc1O)c1ccccc1O` as the molecule, how does the RAM network inhibition read?
**A.** -1.84% (inactive)

**Q.** For `c1ccc(CSc2nnc(-c3ccncc3)o2)cc1`, which RAM network inhibition is on record?
**A.** 1.96% (inactive)

**Q.** Which RAM network inhibition does the source give for `Cc1nccn1-c1c2c(c(C#N)c3nc4ccccc4n13)CCC2` here?
**A.** 2.4% (inactive)

**Q.** Which RAM network inhibition does the source give for `CCOC(=O)N1CCN(C(=O)C(C)(C)Oc2ccc(Cl)cc2)CC1` here?
**A.** 3.09% (inactive)

**Q.** For `Cc1c(NC(=O)Oc2ccccc2)sc(=S)n1C`, which RAM network inhibition is on record?
**A.** 0.99% (inactive)

**Q.** Which RAM network inhibition does the source give for `CCO/C(C)=C1\C(=O)N(CC)c2ccccc21` here?
**A.** 2.08% (inactive)

**Q.** Which RAM network inhibition does the source give for `CCOC(=O)C1CCN(c2c(N3CCN(Cc4ccccc4)CC3)c(=O)c2=O)CC1` here?
**A.** 6.15% (inactive)

**Q.** With `Cn1c2c(c3ccccc31)CC/C2=N\O` as the molecule, how does the RAM network inhibition read?
**A.** 1.01% (inactive)

**Q.** With `CSC1=NCCN1C(=O)c1cccs1` as the molecule, how does the RAM network inhibition read?
**A.** 1.55% (inactive)

**Q.** For `COC(=O)C1=C(C)Nc2ccc(C)cc2S1`, which RAM network inhibition is on record?
**A.** 3.11% (inactive)

**Q.** With `Cc1csc2nc(CNS(=O)(=O)c3ccc4c(c3)OCCO4)cn12` as the molecule, how does the RAM network inhibition read?
**A.** 2.03% (inactive)

**Q.** For `COc1ccc(-c2cn3c(C)c(C(=O)NCc4ccc5c(c4)OCO5)sc3n2)cc1`, which RAM network inhibition is on record?
**A.** 3.34% (inactive)

**Q.** For `O=C(c1ccc(Br)o1)N1CCN=C1SCc1cccnc1`, which RAM network inhibition is on record?
**A.** 3.23% (inactive)
